Activity calls are given as the source filed them.
How the values were obtained:
[1] = test system: Plasmodium falciparum Sir2 (PF13_0152, Sir2A); assay: Plasmodium falciparum Sir2A binding compounds – biochemical, small-molecule microarray, 635 nm fluorescence, primary screen (AID 1098); settings: fluorescence 635 nm, higher = more signal;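 further: score merges spot fluorescence intensity with its signal-to-noise ratio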
[2] = probe aDKK1 binding to arrayed compounds – biochemical, biotinylated probe, 635/667 nm fluorescence, primary screen (AID 1099); settings: small-molecule microarray, higher = more signal;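 further: score merges 667nm spot fluorescence with signal to noise across triplicate slides; reference of the scale not given here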
[3] = probe aCHRDL2 binding to arrayed compounds – biochemical, biotinylated probe, 635/667 nm fluorescence, primary screen (AID 1100); settings: small-molecule microarray, higher = more signal
[4] = change in splice reporter luminescence, either direction, cell-based, HEK293, spliceosome inhibition project, primary screen (AID 1101); settings: HEK293 splicing luciferase reporter, 24 h, higher = more signal, called active from +8 up or from −8 down;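 further: HEK293 cells carrying a splicing-competent luciferase reporter gene; test concentration not given here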
[5] = target: Fibroblast growth factor 10 (Homo sapiens) (UniProt O15520); assay: compounds binding fibroblast growth factor 10 – biochemical, small-molecule microarray, 635 nm fluorescence, primary screen (AID 1102); settings: FGF10 binding, fluorescence 635 nm, higher = more signal
Sequence of Fibroblast growth factor 10 (Homo sapiens) (O15520 whole entry, looked up): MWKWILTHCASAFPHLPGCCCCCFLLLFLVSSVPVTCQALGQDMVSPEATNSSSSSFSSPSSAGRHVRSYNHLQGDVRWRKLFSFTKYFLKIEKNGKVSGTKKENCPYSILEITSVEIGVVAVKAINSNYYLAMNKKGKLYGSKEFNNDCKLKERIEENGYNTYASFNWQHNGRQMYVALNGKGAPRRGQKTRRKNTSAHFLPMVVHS

[6] = test system: glycogen synthase kinase-3 (GSK3A per assay name; protocol says GSK3B); assay: compounds binding glycogen synthase kinase-3 – biochemical, small-molecule microarray, 635 nm fluorescence, GSK3A, primary screen (AID 1103); settings: fluorescence 635 nm, higher = more signal; further: the record names both GSK3A and GSK3B
[7] = target: Epidermal growth factor receptor (Homo sapiens) (UniProt P00533); assay: compounds binding epidermal growth factor receptor – biochemical, small-molecule microarray, 635 nm fluorescence, primary screen (AID 1104); settings: EGFR binding, higher = more signal;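 further: score merges 667 nm emission intensity with spot signal to noise over triplicate slides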
Sequence of Epidermal growth factor receptor (Homo sapiens) (P00533 whole entry, looked up): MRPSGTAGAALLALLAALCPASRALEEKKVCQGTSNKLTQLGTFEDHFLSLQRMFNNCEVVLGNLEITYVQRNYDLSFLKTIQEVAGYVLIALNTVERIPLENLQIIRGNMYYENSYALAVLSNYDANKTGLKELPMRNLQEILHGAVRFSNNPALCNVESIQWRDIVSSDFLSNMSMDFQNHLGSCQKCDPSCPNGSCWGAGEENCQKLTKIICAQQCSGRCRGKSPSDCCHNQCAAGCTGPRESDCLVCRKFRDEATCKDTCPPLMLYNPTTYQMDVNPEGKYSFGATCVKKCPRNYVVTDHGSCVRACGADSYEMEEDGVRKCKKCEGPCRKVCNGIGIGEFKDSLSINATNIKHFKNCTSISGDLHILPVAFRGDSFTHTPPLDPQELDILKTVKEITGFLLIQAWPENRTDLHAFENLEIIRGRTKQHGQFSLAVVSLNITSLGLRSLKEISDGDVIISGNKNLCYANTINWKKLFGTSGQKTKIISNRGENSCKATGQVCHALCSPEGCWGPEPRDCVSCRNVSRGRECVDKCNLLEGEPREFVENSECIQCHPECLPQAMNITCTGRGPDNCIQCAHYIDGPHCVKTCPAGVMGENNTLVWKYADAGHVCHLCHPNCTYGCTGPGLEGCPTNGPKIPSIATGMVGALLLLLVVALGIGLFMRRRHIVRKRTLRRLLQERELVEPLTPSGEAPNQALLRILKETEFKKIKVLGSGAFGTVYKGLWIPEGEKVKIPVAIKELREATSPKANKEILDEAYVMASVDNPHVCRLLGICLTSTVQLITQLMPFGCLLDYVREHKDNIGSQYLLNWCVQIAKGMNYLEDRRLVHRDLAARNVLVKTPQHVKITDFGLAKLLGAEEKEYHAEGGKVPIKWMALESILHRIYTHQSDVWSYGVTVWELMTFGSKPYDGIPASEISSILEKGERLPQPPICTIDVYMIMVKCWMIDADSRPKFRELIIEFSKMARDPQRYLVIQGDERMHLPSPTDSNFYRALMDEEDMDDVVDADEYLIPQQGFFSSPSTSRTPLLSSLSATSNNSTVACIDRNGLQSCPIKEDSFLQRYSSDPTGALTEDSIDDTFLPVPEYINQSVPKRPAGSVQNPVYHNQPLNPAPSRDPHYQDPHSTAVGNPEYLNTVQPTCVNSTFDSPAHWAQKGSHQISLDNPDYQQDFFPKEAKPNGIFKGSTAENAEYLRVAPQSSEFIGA

[8] = target: Follistatin-related protein 3 (Homo sapiens) (UniProt O95633); assay: compounds binding follistatin-related protein 3 – biochemical, small-molecule microarray, 635 nm fluorescence, primary screen (AID 1105); settings: FSTL3 binding, higher = more signal;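 further: score merges emission near 667 nm and signal to noise per printed spot across three slides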
Sequence of Follistatin-related protein 3 (Homo sapiens) (O95633 whole entry, looked up): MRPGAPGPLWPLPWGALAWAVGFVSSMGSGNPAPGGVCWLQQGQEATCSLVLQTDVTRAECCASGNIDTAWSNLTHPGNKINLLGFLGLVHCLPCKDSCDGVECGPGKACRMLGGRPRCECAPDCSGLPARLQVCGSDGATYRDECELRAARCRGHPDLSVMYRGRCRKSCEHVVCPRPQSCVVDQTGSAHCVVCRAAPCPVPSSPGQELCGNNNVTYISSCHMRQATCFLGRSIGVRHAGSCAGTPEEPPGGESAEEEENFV

[9] = target: Dickkopf-related protein 1 (Homo sapiens) (UniProt O94907); assay: small molecules binding DKK1 protein – biochemical, small-molecule microarray, 635 nm fluorescence scan, primary screen (AID 1106); settings: higher = more signal;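 further: score merges emission near 667 nm with signal to noise over three replicate slides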
Sequence of Dickkopf-related protein 1 (Homo sapiens) (O94907 whole entry, looked up): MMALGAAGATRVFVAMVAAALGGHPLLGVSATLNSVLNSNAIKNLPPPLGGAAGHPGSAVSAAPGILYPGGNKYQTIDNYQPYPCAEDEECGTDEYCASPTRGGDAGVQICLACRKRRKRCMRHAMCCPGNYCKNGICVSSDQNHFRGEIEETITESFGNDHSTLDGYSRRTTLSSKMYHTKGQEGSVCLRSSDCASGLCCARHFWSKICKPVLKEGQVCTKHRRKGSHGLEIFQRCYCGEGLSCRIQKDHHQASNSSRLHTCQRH

[10] = test system: Inhibin beta A chain (activin A); assay: small molecules binding activin A – biochemical, small-molecule microarray, 635 nm fluorescence scan, primary screen (AID 1107); settings: INHBA, higher = more signal;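 further: mouse activin A protein probed at 4.33 µg/mL on printed slides; score merges bound-protein fluorescence near 667 nm with spot signal-to-noise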

SMILES | composite z-score [1] | composite z-score [2] | composite z-score [3] | z-score [4] | composite z-score [5] | composite z-score [6] | composite z-score [7] | composite z-score [8] | composite z-score [9] | composite z-score [10]
CC(C)CNC(=O)[C@@H]1c2ccccc2C(=O)N(CC23CC4CC(CC(C4)C2)C3)[C@H]1c1ccc(CO)cc1 | 0.248 | 0.031 | 0.446 | -1.46 (inactive) | 0.124 | 1.02 | 0.0591 | 0.777 | -0.0314 | 0.471
[N-]=[N+]=NCc1ccccc1[C@@H]1OC(c2ccc(OCCCO)cc2)=N[C@]1(Cc1ccccc1)C(=O)NCc1ccccc1 | 0.869 | -0.0406 | 0.996 | -1.29 (inactive) | 0.769 | 0.113 | 0.131 | 0.529 | -0.154 | 0.656
CCCCC(O)C1C=CC2C(=O)NC(=O)C2N1Nc1ccc(Cl)cc1Cl (stereo not given) | 0.976 | 0.635 | 1.03 | -0.167 (inactive) | 0.228 | -0.104 | -0.429 | -0.125 | -0.8 | 0.979
C=CCNC(=O)[C@H]1[C@@H]2C(=O)O[C@@H](c3ccccc3)[C@@H](c3ccccc3)N2[C@@H](c2ccccc2OCCO)[C@]12C(=O)N(C(=O)OCCOC)c1ccccc12 | 1.58 | 0.125 | 0.0274 | -1.24 (inactive) | 1.08 | 1.28 | 0.341 | 0.616 | 0.239 | -0.101
O=C1c2ccccc2[C@](Cc2ccccc2I)(C(=O)O)[C@H](c2ccc(CO)cc2)N1Cc1ccccc1 | 1.39 | 0.486 | 0.736 | 0.188 (inactive) | -0.011 | -0.0481 | -0.964 | -0.509 | -0.69 | -0.309
C[N+](C)(C)CCCCCCNC(=O)[C@@H]1C[C@@H]2C(=O)N[C@@H](Cc3ccccc3)C(=O)N2[C@@H]1c1ccc(O)cc1 | 1.61 | -0.409 | -0.578 | 0.372 (inactive) | 1.21 | 0.89 | 0.776 | 1.48 | 0.92 | 0.633
COc1ccccc1CN1C(=O)c2ccccc2[C@@H](C(=O)NCCCN(C)C)[C@@H]1c1ccc(CO)cc1 | 1.31 | 0.503 | -0.205 | -0.0655 (inactive) | 0.0373 | -0.841 | -0.127 | -0.235 | 0.271 | 0.545
CC(C)C[C@H]1NC(=O)[C@H](Cc2ccccc2)NC(=O)[C@@]23C(=O)N[C@@H](Cc4ccccc4)C2[C@H](C)[C@@]2(C)O[C@H]2C3/C=C/C/C=C\CNC1=O (stereo not given in full) | 1.19 | 0.0099 | -0.4 | -0.514 (inactive) | 0.916 | 0.979 | 0.121 | 0.676 | 0.726 | 1.12
COCCCNC(=O)[C@@H]1c2ccccc2C(=O)N(C2CCCCC2)[C@H]1c1ccc(CO)cc1 | 1.2 | 0.164 | 0.864 | 0.0373 (inactive) | -0.779 | -1.82 | -1.22 | -0.849 | -1.54 | -0.0501
O=C1O[C@H](c2ccccc2)[C@H](c2ccccc2)N2[C@H]1[C@@H](C(=O)N1CCN(c3ncccn3)CC1)[C@]1(C(=O)Nc3ccccc31)[C@H]2c1ccc(O)cc1 | 0.612 | 0.571 | 0.544 | -0.117 (inactive) | 0.506 | 0.799 | -0.149 | -0.0987 | 0.165 | 0.0112
O=C1O[C@H](c2ccccc2)[C@H](c2ccccc2)N2[C@H]1[C@@H](C(=O)NC[C@H](O)c1ccccc1)[C@]1(C(=O)Nc3ccc(C#CCCO)cc31)[C@H]2c1ccccc1OCCO | 1.51 | -0.232 | 0.558 | 0.0927 (inactive) | 0.458 | -0.495 | -0.297 | 0.577 | -0.515 | 0.205
C=CCN1C(=O)[C@]2(O[C@H](CCn3cc([C@H](O)c4ccccc4)nn3)[C@@H]([Si](C)(C)c3ccc(OC)cc3)[C@@H]2C)c2cc(N3C(=O)c4cccc5cccc3c45)ccc21 | 0.783 | -0.168 | 0.195 | -1.18 (inactive) | 0.57 | -0.549 | -0.795 | 0.187 | -0.857 | -0.302
O=C(NCCO)C1=C[C@H](Oc2ccccc2I)[C@@H](O)[C@H](NCc2ccc(F)cc2)C1 | -1.55 | -0.472 | -0.552 | -0.635 (inactive) | 1.61 | -0.814 | -0.201 | -1.52 | 1.19 | -2.01
C=CCC(OC(C)=O)[C@@H]1[C@@H](N(Cc2ccc(-c3cccc(C(F)(F)F)c3)o2)C(=O)Cc2ccc(OC)cc2)c2cc(OCCCO)ccc2N1C(=O)c1ccc2ccccc2n1 (stereo not given in full) | 0.51 | -0.107 | 0.621 | -0.492 (inactive) | 0.104 | -1.24 | -0.567 | 0.0391 | 0.062 | 1.58
COCCOC(=O)N1C(=O)[C@@]2(c3cc(C#CCCO)ccc31)[C@H](c1ccc(O)cc1)N1[C@H](c3ccccc3)[C@H](c3ccccc3)OC(=O)[C@H]1[C@@H]2C(=O)N1CCc2cc(OC)c(OC)cc2C1 | 1.16 | 0.058 | 0.342 | 0.305 (inactive) | 1.39 | 1.31 | 0.878 | 1.44 | 0.993 | 1.01
CCOC(=O)C[C@H]1[C@H](OC(=O)Cc2ccc3c(c2)OCO3)[C@@H](NC(=O)c2ccccc2)c2cc(OCCCO)ccc2N1C(=O)Cc1ccc(OC)cc1 | -0.1 | -0.386 | -0.167 | -2.62 (inactive) | 0.236 | 0.227 | 0.237 | 0.339 | 0.0486 | -0.296
CC(C)=CCN(C(=O)C#Cc1ccccc1)[C@H](CO)c1ccccc1 | -0.117 | -0.267 | -0.693 | 7.56 (inactive) | 0.341 | 0.506 | 0.512 | 0.604 | 0.439 | 0.661

SMILES | composite z-score [1] | composite z-score [2] | composite z-score [3] | z-score [4] | composite z-score [5] | composite z-score [6] | composite z-score [7] | composite z-score [8] | composite z-score [9] | composite z-score [10]
C=C(COC)/C(=C/C[C@@H](OC(C)=O)c1ccccc1OCCO)c1cc(C(=O)OC)ccc1OC | 1.01 | -0.0445 | 0.012 | 0.846 (inactive) | 1.23 | -0.208 | -0.676 | -0.0333 | -0.343 | 0.416
COC(=O)c1c(CC[C@@H](CO)NC(=O)N[C@@H](Cc2ccccc2)Cn2cc(-c3cncn3C)nn2)oc(C(C)=O)c1C(=O)OC | 0.942 | -0.193 | -0.192 | -1.71 (inactive) | 0.481 | 0.352 | -0.913 | 0.367 | -0.376 | -0.721
NC(=O)N1C(=O)C2C(C1=O)C1C=C(CCCO)C2C(c2ccc(CN3CCCC3)cc2)N1Cc1cccc(OC(F)(F)F)c1 (stereo not given) | 0.488 | 0.084 | 0.263 | -0.443 (inactive) | 0.374 | 0.686 | 0.634 | 0.719 | 0.723 | 1.59
CC(C)[Si](C#CCCCC#N)(O[C@H](c1ccccc1)c1cn([C@H](C)c2ccccc2)nn1)C(C)C | 0.475 | 0.0086 | -0.453 | -3.01 (inactive) | 0.524 | 0.973 | 0.22 | 1.08 | 0.668 | -0.301
COC(=O)[C@H](Cc1ccc(O)cc1)N1CC2=CCCC=C[C@@H]2[C@H]1[C@H](O)Cc1ccccc1 | 0.751 | -0.301 | -0.538 | -1.07 (inactive) | 0.477 | -0.159 | 0.72 | 0.255 | 0.0139 | 0.493
CCCCN1CC=CC23O[C@@H]4C=CCOC(=O)[C@@H]4[C@H]2C(=O)N(C(CO)C(C)C)[C@@H]3C1=O (stereo not given in full) | -0.662 | -0.353 | -0.476 | -0.116 (inactive) | -0.372 | -0.13 | -0.759 | 0.0236 | 0.185 | 0.843
CC(C)C[C@H]1NC(=O)[C@@H](C)NC(=O)[C@@]23C(=O)N[C@@H](Cc4ccccc4)C2[C@H](C)[C@@]2(C)O[C@H]2C3/C=C/C/C=C\CNC1=O (stereo not given in full) | 1.13 | -0.334 | -0.585 | -0.0326 (inactive) | 0.509 | -0.164 | 0.634 | 0.638 | 0.389 | 1.29
CO[C@H]1O[C@H](CO)[C@@H](OC(=O)Nc2ccc3c(c2)OCO3)[C@@H]2OC(=O)[C@@H](Cc3ccccc3)C/C=C/C[C@H](Cc3ccccc3)C(=O)O[C@@H]12 | 0.915 | 0.0902 | 0.259 | 0.216 (inactive) | 1.39 | 0.708 | 0.342 | 0.817 | 0.401 | 0.996
COC(=O)[C@@]1(Cc2ccccc2)[C@H]2c3cc(C(=O)N4CCCC4)n(Cc4ccc(C(F)(F)F)nc4)c3C[C@H]2CN1C(=O)c1ccccc1 | 1.28 | 0.568 | 1.02 | -0.434 (inactive) | 0.881 | 1.32 | 0.0424 | 1.1 | -0.269 | 0.634
C=CC[C@@]1(C(=O)N(C)C)N=C(c2ccc(OCCCO)cc2)O[C@@H]1c1ccccc1 | 1.72 | 0.595 | 0.959 | -0.69 (inactive) | 1.4 | 1.01 | -0.644 | -0.583 | -0.217 | 1.17
CC(=O)NCCCC[C@@H]1NC(=O)[C@@H]2C[C@H](C(=O)NCCCCCC[N+](C)(C)C)[C@H](c3ccc(O)cc3)N2C1=O | 1.42 | -0.134 | -0.208 | -0.0826 (inactive) | 0.518 | 0.224 | 0.0882 | 0.977 | 1.12 | 0.645
COCCOC(=O)N1C(=O)[C@@]2(c3cc(C#CCCO)ccc31)[C@H](C(=O)N1CCc3cc(OC)c(OC)cc3C1)[C@H]1C(=O)O[C@H](c3ccccc3)[C@H](c3ccccc3)N1[C@@H]2c1ccccc1OCCO | 1.64 | -0.232 | 0.0036 | -0.961 (inactive) | 1.42 | 1.29 | 0.861 | 1.32 | 0.35 | 0.748
CCOC(=O)C1=CCC(c2cc3ccccc3[nH]2)N(S(=O)(=O)c2ccccc2[N+](=O)[O-])C1 (stereo not given) | 0.984 | 0.225 | -0.006 | -0.365 (inactive) | 0.696 | 0.565 | -0.106 | 0.319 | -0.117 | 0.722
COc1ccc([Si](C)(C)[C@H]2[C@H](CCO)O[C@@]3(C(=O)N(Cc4ccc(N5CCOC5=O)cc4)c4ccccc43)[C@@H]2C)cc1 | 0.901 | -0.0663 | 0.171 | -1.15 (inactive) | -0.0921 | -0.155 | -0.197 | -0.0181 | -0.524 | 0.416
CN1C(=O)C2C(C1=O)C1C=C(c3ccc(CO)cc3)C2C(c2cccs2)N1C (stereo not given) | 0.609 | 0.0014 | 0.381 | -0.516 (inactive) | -0.0606 | 0.378 | -0.2 | -0.164 | -0.0556 | 0.779
C=CCOC(=O)[C@@H]1[C@H]2C(=O)O[C@H](c3ccccc3)[C@H](c3ccccc3)N2[C@H](c2ccc(OCCOC(=O)[C@H]3C[C@H]4C(=O)NCC(=O)N4[C@H]3c3ccc(O)cc3)cc2)[C@@]12C(=O)Nc1ccc(I)cc12 | 1.57 | 0.159 | 0.21 | 1.14 (inactive) | 0.613 | 1.35 | 0.728 | 1.02 | 0.674 | -0.0057
